Each structure is given as a SMILES string. Inconclusive results are not listed. Active and inactive are the calls of the source. The calls were made as follows, unless noted: active = hit-call score of the fitted dose curve at least 0.9, where 1 is the maximum; inactive = score below 0.9.

Assay [1] deals with Glucocorticoid receptor (Homo sapiens) (UniProt P04150). The assay can be described thus: ATG_GR_TRANS: Attagene TRANS-FACTORIAL HepG2 Assay for human Glucocorticoid Receptor (GR) (AID 2282978; active = hit-call score of the fitted dose curve at least 0.9, where 1 is the maximum;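 also: activators score as hits since higher reporter transcript over DMSO is fitted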). The conditions noted are these: HepG2 Attagene TRANS GR reporter, mRNA transcription. Put shortly: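 HepG2 cells transiently transfected with GAL4-UAS reporter units and exogenous GR-Gal4 chimera, dosed 24 h. Reporter mRNA by RT-PCR, FAM labeling, HpaI digest and capillary electrophoresis; gain-of-signal fit versus DMSO.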
Chain of Glucocorticoid receptor (Homo sapiens) (P04150 whole entry, looked up, the tested form may be a part): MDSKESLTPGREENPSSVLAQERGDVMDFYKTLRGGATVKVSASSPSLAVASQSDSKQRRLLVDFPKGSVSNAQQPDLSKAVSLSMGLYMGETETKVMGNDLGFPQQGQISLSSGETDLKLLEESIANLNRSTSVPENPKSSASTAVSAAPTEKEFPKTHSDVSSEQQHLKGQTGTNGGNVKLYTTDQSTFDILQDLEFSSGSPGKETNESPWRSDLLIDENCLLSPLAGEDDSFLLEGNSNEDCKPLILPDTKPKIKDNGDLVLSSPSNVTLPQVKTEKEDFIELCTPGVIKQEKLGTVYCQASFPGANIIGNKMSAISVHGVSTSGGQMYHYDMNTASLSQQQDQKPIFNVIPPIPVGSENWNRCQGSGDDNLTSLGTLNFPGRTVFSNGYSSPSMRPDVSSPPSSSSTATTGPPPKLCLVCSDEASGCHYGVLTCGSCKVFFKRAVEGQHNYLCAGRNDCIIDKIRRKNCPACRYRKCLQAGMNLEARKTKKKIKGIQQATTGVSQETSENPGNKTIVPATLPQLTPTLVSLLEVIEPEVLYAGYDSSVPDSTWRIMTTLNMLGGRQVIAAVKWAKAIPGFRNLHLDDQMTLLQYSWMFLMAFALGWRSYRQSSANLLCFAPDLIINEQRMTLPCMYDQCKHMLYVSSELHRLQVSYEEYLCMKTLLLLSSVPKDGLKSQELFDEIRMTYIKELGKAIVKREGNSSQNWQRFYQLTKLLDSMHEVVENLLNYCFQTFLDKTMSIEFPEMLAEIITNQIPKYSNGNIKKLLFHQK

For assay [2], the target named is Oxysterols receptor LXR-alpha (Homo sapiens) (UniProt Q13133). The experiment in a line: ATG_LXRa_TRANS: Attagene TRANS-FACTORIAL HepG2 Assay for human Liver X Receptor alpha (LXRa) (AID 2282980; active = hit-call score of the fitted dose curve at least 0.9, where 1 is the maximum). The conditions noted are these: HepG2 Attagene TRANS reporter, LXRa transactivation. The method in brief:
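Transient HepG2 transfectants, 24 h dosing, RT-PCR/CE mRNA reporter quantitation; gain-of-signal vs DMSO.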

The target in assay [3] is Oxysterols receptor LXR-beta (Homo sapiens) (UniProt P55055). The experiment in a line: ATG_LXRb_TRANS: Attagene TRANS-FACTORIAL HepG2 Assay for human Liver X Receptor beta (LXRb) (AID 2282981; active = hit-call score of the fitted dose curve at least 0.9, where 1 is the maximum). Particulars: HepG2 Attagene TRANS GAL4-LXRb reporter, mRNA. Put shortly:
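Gain-of-signal mRNA reporter endpoint, DMSO as negative control. Transiently transfected HepG2 cells carrying the NR-Gal4 chimera and GAL4-UAS reporter units were treated 24 h; transcripts quantified by RT-PCR and capillary electrophoresis fluorescence.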

The target of assay [4] is Hepatocyte nuclear factor 4-alpha (Homo sapiens) (UniProt P41235). The experiment in a line: ATG_HNF4a_TRANS: Attagene TRANS-FACTORIAL HepG2 Assay for human Hepatocyte Nuclear Factor 4 alpha (HNF4a) (AID 2282982; active = hit-call score of the fitted dose curve at least 0.9, where 1 is the maximum). Particulars: HepG2 HNF4a transactivation reporter, mRNA readout. Put shortly: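 Gain-of-signal mRNA induction, relative to DMSO vehicle, was read after 24 h compound treatment of HepG2 cells bearing transfected GAL4-UAS reporters. Detection used RT-PCR, 6-FAM primer extension and capillary electrophoresis.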
Chain of Hepatocyte nuclear factor 4-alpha (Homo sapiens) (P41235 whole entry, looked up, the tested form may be a part): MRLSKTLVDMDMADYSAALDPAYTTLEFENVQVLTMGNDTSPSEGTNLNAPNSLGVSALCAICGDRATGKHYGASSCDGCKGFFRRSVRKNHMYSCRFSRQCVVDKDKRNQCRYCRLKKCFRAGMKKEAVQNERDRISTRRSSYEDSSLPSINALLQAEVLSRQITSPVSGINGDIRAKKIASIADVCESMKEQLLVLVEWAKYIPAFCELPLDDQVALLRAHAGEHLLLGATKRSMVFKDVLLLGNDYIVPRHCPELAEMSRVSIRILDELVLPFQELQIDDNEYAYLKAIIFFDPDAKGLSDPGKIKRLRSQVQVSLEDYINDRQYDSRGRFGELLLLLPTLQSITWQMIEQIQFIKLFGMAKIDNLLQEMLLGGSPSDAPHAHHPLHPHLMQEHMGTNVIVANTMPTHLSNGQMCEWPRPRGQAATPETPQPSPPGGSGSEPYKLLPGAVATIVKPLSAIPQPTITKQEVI

Assay [5] can be described thus: ATG_M_06_TRANS: Attagene TRANS-FACTORIAL HepG2 Assay for M06 Transcription Factor (Internal Marker) (AID 2282983; active = hit-call score of the fitted dose curve at least 0.9, where 1 is the maximum). The conditions noted are these: HepG2 Attagene TRANS M06 internal marker reporter. The method in brief:
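Measured by capillary electrophoresis of fluorescently labelled RT-PCR products, this endpoint reflects reporter mRNA in HepG2 cells harbouring exogenous NR-GAL4 reporter constructs after 24 h exposure, with DMSO as baseline.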

Assay [6] in a line: ATG_M_32_TRANS: Attagene TRANS-FACTORIAL HepG2 Assay for M32 Transcription Factor (Internal Marker) (AID 2282984; active = hit-call score of the fitted dose curve at least 0.9, where 1 is the maximum;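 also: transcript level of a background control reporter unit measured by RT-PCR and capillary electrophoresis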). Particulars: HepG2 Attagene TRANS M32 internal marker reporter. The method in brief: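 Capillary electrophoresis of 6-FAM-labelled reporter fragments gives the signal; data fitted for gain over DMSO negative control. Source: HepG2 cells bearing transient multiple reporter transcription units, 24 h exposure.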

The target of assay [7] is Nuclear receptor subfamily 4 group A member 2 (Homo sapiens) (UniProt P43354). The experiment in a line: ATG_NURR1_TRANS: Attagene TRANS-FACTORIAL HepG2 Assay for human Nuclear Receptor Related Protein 1 (NURR1) (AID 2282985; active = hit-call score of the fitted dose curve at least 0.9, where 1 is the maximum). The conditions noted are these: HepG2 Attagene TRANS reporter, mRNA readout. Put shortly: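 HepG2 / transient MRTU transfection / 24 h compound exposure / RT-PCR + CE fluorescence of reporter mRNA / gain-of-signal vs DMSO.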
Chain of Nuclear receptor subfamily 4 group A member 2 (Homo sapiens) (P43354 whole entry, looked up): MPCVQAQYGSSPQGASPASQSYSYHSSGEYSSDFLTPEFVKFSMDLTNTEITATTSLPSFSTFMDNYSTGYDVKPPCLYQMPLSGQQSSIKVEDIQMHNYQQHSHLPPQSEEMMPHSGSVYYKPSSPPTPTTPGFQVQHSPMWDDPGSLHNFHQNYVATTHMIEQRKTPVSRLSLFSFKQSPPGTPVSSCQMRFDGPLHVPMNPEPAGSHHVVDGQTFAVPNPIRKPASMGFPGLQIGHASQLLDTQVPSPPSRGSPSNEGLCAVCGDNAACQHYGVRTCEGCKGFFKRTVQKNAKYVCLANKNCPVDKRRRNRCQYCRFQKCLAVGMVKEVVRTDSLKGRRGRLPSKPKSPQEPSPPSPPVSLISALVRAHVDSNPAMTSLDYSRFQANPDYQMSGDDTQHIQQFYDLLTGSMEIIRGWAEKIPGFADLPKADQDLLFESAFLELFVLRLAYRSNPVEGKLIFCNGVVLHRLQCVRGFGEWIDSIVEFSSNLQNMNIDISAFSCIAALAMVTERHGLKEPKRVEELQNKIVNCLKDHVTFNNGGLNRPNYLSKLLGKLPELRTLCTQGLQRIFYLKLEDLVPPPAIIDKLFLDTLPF

Assay [8] concerns the target Transcriptional activator Myb (Homo sapiens) (UniProt P10242). The assay can be described thus: ATG_Myb_CIS: Attagene CIS-FACTORIAL HepG2 Assay for human Myeloblastosis (Myb) Proto-Oncogene Transcription Factor (AID 2282986). Particulars: HepG2 Attagene CIS-FACTORIAL Myb reporter transcription; actives raise or lower the signal. Put shortly: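 Transiently transfected HepG2 cells carrying a multiplexed cis-promoter reporter set report endogenous Myb activity after 24 h compound exposure. Reporter mRNA is read by RT-PCR with capillary electrophoresis of fluorescent products, fitted bidirectionally against DMSO.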

For assay [9], the target named is Nuclear respiratory factor 1 (Homo sapiens) (UniProt Q16656). The experiment in a line: ATG_NRF1_CIS: Attagene CIS-FACTORIAL HepG2 Assay for human Nuclear Respiratory Factor 1 (NRF1) Orphan Gene (AID 2282987). Particulars: HepG2 NRF1 cis-element reporter, Attagene multiplex; actives raise or lower the signal. Put shortly:
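HepG2 cells transiently transfected with multiple cis-regulated reporter units, exposed 24 h. Reporter mRNAs measured by RT-PCR, fluorescent labelling, HpaI digestion and capillary electrophoresis; bidirectional fitting against DMSO.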

The nature of assay [10]: ATG_NFI_CIS: Attagene CIS-FACTORIAL HepG2 Assay for human Nuclear Factor I (NFI) (AID 2282989). Particulars: HepG2 cis-regulatory reporter, NFI response element transcription; actives raise or lower the signal. Put shortly:
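Read-out: reporter mRNA via RT-PCR plus capillary electrophoresis with fluorescence detection. Transiently transfected HepG2 (endogenous TF activity on cis promoters), 24 h compound exposure; gain or loss of signal fitted against DMSO.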

Assay [11] deals with Myc proto-oncogene protein (Homo sapiens) (UniProt P01106). The experiment in a line: ATG_Myc_CIS: Attagene CIS-FACTORIAL HepG2 Assay for human Myelocytomatosis (Myc) Proto-Oncogene Transcription Factor (AID 2282990). The conditions noted are these: HepG2, Attagene cis-reporter transcription factor activity; actives raise or lower the signal. Put shortly: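 Read-out: fluorescent reporter mRNA fragments resolved by capillary electrophoresis after RT-PCR. Human HepG2 liver cells carried transfected cis-element reporter units and were dosed for 24 h. Gain or loss of signal fitted relative to DMSO baseline.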
Chain of Myc proto-oncogene protein (Homo sapiens) (P01106 whole entry, looked up, the tested form may be a part): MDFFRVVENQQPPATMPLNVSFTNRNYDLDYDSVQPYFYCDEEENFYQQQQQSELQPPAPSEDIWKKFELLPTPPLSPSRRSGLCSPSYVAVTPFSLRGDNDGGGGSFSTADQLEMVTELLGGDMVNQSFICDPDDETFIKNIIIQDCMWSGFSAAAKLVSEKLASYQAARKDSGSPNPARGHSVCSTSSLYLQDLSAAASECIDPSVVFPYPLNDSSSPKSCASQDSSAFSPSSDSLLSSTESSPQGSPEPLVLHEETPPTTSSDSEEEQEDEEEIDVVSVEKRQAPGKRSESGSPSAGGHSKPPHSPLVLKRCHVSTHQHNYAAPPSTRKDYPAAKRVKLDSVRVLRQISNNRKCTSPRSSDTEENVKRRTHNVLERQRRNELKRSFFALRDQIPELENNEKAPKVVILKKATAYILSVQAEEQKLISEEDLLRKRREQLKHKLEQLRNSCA

Assay [12] can be described thus: ATG_NF_kB_CIS: Attagene CIS-FACTORIAL HepG2 Assay for human Nuclear Factor Kappa B (NF-kB) (AID 2282991). The conditions noted are these: HepG2 Attagene cis-factorial NF-kB reporter mRNA; actives raise or lower the signal. The method in brief: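 HepG2 cells transfected with cis-promoter-driven reporter units, so endogenous transcription factor activity is measured. Reporter mRNA quantified 24 h after dosing by RT-PCR and capillary electrophoresis, with bidirectional fitting against DMSO.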

Assay [13] can be described thus: ATG_NRF2_ARE_CIS: Attagene CIS-FACTORIAL HepG2 Assay for human Nuclear Factor Erythroid 2 Related Factor 2 (NFR2) response to Antioxidant Response Elements (ARE) (AID 2282992).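 As to AC50: reporter mRNA level measured by RT-PCR and capillary electrophoresis fluorescence.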 Particulars: HepG2 Attagene ARE/NRF2 reporter, transcription factor activity; actives raise or lower the signal. The method in brief: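 Cis-factorial assay: transfected HepG2 reporter library, 24 h dosing, mRNA readout via RT-PCR/CE; DMSO-referenced bidirectional analysis.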

The nature of assay [14]: ATG_Oct_MLP_CIS: Attagene CIS-FACTORIAL HepG2 Assay for human Octamer-Binding Transcription Factor (Oct) (AID 2282993). Particulars: HepG2 Attagene cis-factorial Oct reporter, mRNA; actives raise or lower the signal. The method in brief: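 Read-out: reporter mRNA via RT-PCR plus capillary electrophoresis of 6-FAM-labelled fragments. Transiently transfected HepG2, 24 h exposure, endogenous TF activity on cis elements. Gain or loss of signal fitted relative to DMSO.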

In assay [15] the target is Cellular tumor antigen p53 (Homo sapiens) (UniProt P04637). The experiment in a line: ATG_p53_CIS: Attagene CIS-FACTORIAL HepG2 Assay for human p53 Transcription Factor (AID 2282994). Particulars: HepG2 p53 cis-element reporter, Attagene mRNA; actives raise or lower the signal. Put shortly:
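Using HepG2 hepatoma cells carrying cis-acting multiplexed reporters, mRNA induction is detected after a 24 h exposure. Gain- and loss-of-signal responses are fitted relative to DMSO-treated cells.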

Assay [16] can be described thus: BSK_3C_TissueFactor: BioMAP Diversity Plus: 3C Assay for Tissue Factor Biomarker Activity (AID 2282997). Particulars: BioMAP 3C HUVEC, tissue factor biomarker readout; actives raise or lower the signal. Put shortly: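 Values derive from bidirectional curve fitting against DMSO of Tissue Factor ELISA signals, taken 24 h after dosing primary human umbilical vein endothelial cells.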

Assay [17] is described as follows: BSK_3C_uPAR: BioMAP Diversity Plus: 3C Assay for Urokinase-type plasminogen activator receptor (uPAR) Biomarker Activity (AID 2282998). Particulars: BioMAP 3C HUVEC, uPAR biomarker ELISA; actives raise or lower the signal. The method in brief:
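HUVEC primary cells; 24 h post-dose; uPAR by ELISA; gain or loss of signal fitted bidirectionally vs DMSO baseline.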
Background: In an ELISA, binding on a coated surface is turned into a signal by an enzyme label.

Chain of Cellular tumor antigen p53 (Homo sapiens) (P04637 whole entry, looked up): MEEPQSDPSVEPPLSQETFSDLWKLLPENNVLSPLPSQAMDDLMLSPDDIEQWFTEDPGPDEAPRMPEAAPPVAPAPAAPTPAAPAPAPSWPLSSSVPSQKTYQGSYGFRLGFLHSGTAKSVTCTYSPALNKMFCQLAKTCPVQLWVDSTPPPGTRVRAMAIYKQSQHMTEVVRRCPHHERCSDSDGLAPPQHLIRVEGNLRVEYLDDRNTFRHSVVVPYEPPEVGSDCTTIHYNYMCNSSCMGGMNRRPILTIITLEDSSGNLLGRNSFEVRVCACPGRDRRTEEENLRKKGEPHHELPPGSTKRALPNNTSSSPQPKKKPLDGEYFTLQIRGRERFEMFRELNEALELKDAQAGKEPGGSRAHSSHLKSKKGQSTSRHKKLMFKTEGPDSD
Chain of Transcriptional activator Myb (Homo sapiens) (P10242 whole entry, looked up): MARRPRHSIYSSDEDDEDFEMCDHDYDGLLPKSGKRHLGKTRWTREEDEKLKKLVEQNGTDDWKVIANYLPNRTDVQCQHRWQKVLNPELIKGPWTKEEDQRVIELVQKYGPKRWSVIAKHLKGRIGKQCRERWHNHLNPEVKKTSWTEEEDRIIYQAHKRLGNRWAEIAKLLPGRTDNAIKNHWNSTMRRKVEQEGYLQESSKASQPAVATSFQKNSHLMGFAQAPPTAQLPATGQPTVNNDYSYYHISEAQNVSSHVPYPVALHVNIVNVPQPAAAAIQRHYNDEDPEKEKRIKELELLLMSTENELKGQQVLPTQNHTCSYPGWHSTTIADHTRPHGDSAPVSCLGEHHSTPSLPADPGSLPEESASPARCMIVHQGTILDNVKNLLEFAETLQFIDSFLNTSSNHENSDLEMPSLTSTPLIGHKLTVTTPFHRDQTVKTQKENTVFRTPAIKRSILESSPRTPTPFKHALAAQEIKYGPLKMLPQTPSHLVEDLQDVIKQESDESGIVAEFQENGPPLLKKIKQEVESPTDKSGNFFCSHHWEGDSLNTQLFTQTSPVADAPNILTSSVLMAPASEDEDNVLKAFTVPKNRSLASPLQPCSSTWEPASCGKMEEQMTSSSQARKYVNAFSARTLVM
Chain of Nuclear respiratory factor 1 (Homo sapiens) (Q16656 whole entry, looked up): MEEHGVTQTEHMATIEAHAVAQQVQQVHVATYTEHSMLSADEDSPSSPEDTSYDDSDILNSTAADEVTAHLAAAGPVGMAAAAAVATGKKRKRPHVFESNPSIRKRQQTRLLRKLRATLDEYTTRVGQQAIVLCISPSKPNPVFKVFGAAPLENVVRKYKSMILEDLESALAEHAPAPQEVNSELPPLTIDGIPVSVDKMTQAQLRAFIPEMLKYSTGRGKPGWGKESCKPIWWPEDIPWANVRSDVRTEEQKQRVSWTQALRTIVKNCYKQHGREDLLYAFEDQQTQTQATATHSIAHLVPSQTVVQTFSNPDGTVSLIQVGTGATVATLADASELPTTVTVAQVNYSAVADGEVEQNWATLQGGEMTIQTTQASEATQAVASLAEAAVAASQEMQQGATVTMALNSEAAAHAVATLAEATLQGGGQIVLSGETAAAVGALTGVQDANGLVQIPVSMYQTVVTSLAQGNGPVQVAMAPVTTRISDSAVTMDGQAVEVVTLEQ
Chain of Oxysterols receptor LXR-beta (Homo sapiens) (P55055 whole entry, looked up, the tested form may be a part): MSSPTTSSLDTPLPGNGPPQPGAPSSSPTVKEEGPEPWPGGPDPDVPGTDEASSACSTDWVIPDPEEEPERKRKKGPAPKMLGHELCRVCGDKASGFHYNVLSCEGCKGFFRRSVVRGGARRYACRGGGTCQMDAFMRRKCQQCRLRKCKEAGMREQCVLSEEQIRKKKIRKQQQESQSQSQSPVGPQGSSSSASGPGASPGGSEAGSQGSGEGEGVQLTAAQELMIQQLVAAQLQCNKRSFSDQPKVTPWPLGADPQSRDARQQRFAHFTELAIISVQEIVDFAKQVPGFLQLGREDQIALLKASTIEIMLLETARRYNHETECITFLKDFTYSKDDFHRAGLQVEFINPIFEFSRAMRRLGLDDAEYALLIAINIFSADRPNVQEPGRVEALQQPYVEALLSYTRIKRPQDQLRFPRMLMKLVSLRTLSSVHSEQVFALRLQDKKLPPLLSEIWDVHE
Chain of Oxysterols receptor LXR-alpha (Homo sapiens) (Q13133 whole entry, looked up): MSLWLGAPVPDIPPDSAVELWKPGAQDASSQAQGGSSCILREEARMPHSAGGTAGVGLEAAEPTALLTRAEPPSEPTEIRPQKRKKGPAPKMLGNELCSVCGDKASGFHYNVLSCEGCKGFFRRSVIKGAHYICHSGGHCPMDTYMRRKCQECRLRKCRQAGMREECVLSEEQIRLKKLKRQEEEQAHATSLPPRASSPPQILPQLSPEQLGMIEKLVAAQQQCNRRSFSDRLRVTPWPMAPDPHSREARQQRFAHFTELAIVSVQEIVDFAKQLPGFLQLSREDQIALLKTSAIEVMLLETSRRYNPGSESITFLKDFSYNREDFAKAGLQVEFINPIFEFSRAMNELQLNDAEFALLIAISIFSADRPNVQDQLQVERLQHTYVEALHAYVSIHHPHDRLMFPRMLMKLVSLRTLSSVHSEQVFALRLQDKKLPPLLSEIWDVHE

On to `C=C(C)C(=O)OCC(F)(F)C(F)(F)C(F)(F)C(F)F`, for which the compound was classed as inactive in assay [1], in assay [2], in [3], in assay [4], in [5] and in [6]. In addition, the result in assay [7], in [8], in [9], in [10], in assay [11] and in [12] was inactive. For the same compound, the compound was classed as inactive in [13], in [14], in [15], in assay [16] and in [17].

Regarding `OCCCc1cccnc1`, the compound was called inactive in assay [1], in assay [4], in assay [5], in assay [6], in [7] and in assay [8]. For the same compound, the compound was called inactive in [9], in assay [10], in assay [11], in assay [12], in assay [13] and in assay [14]. In addition, in assay [15], the outcome was inactive.

Turning to `Cc1cc(O)c(C(C)(C)C)cc1C(C)(C)C`, the call in assay [1], in assay [5], in assay [6], in [8], in [9] and in assay [10] was inactive. Further, the compound was classed as inactive in assay [11] and in assay [12]. Also, the AC50 in assay [2] is 2.99 µM (active); in assay [3], 4.8 µM (active); in assay [7] it was 5.29 µM (active); in assay [13], 11.1 µM (active); in assay [16] it was 3.4 µM (active); in assay [17], 3.82 µM (active).

Take `CC(C)OC=O`: the compound was called inactive in assay [1], in [5], in [7], in assay [8], in assay [9] and in assay [10]. Also, the compound was called inactive in assay [11], in [12], in assay [13] and in assay [14].

With `CCCCC(CC)COC(=O)c1ccc(N(C)C)cc1` (stereo not drawn), the call in [1], in [4], in [5], in assay [6], in assay [7] and in [8] was inactive. Moreover, the compound was classed as inactive in assay [9], in assay [10], in assay [11], in assay [12] and in assay [15]. The AC50 in assay [13] is 27.4 µM (active).

Turning to `CCCCCCCCn1sc(Cl)c(Cl)c1=O`, the compound was classed as inactive in assay [1], in assay [3], in assay [5], in assay [6], in [7] and in assay [9]. The compound was called inactive in assay [10], in assay [11] and in assay [12]. Moreover, the AC50 in [8] is 20.4 µM (active); in assay [13] it was 6.58 µM (active); in assay [15] it was 11.1 µM (active).

For the compound `CC(=O)CCC(C)C`, the call in assay [1], in assay [3], in assay [8], in assay [9], in [10] and in assay [11] was inactive. For the same compound, the compound was classed as inactive in assay [12], in [13], in [14] and in assay [15].

Usually AC50 stands for the midpoint of the concentration-response curve, whichever way the signal moves.

The record behind these values is PubChem BioAssay (EPA / NIEHS).
